Activity calls are given as the source filed them. No rule for the calls is given here.

This test can be described thus: Vero 76 cell cytotoxicity, dose response, cytotoxicity control, set 5 (AID 624069). The note with it: Vero 76 cells cytotoxicity; series mostly up to 25 µM.
For `CCN1CCN(Cc2nc3ccc([N+](=O)[O-])cc3c(=O)n2-c2ccccc2)CC1`, the call was inactive.
On to `CN1CCN(Cc2nc3ccc([N+](=O)[O-])cc3c(=O)n2-c2ccccc2F)CC1`, for which the call was inactive.
Then `CCN1CCN(Cc2nc3ccc([N+](=O)[O-])cc3c(=O)n2-c2ccc(F)cc2)CC1`, with “inactive”; and `O=C(NCc1ccco1)C1CCN(C(=O)c2cc3sccc3n2Cc2ccc(F)cc2)CC1`, with “inactive”.
Then `CC(C)(C)OC(=O)N1CCN(Cc2nc3ccc([N+](=O)[O-])cc3c(=O)n2-c2ccccc2F)CC1`, with “inactive”; and `CCN1CCN(Cc2nc3ccc([N+](=O)[O-])cc3c(=O)n2-c2ccccc2F)CC1`, with “inactive”.
Then `CCN1CCN(Cc2nc3ccccc3c(=O)n2-c2ccccc2F)CC1`, with “inactive”; and `O=c1c2cc([N+](=O)[O-])ccc2nc(CN2CCNCC2)n1-c1ccccc1F`, with “inactive”; and `CCN1CCN(Cc2nc3ccc([N+](=O)[O-])cc3c(=O)n2-c2cccc(F)c2)CC1`, with “inactive”.
Consider `CCN1CCN(Cc2nc3ccc(C(F)(F)F)cc3c(=O)n2-c2ccccc2F)CC1`, for which the call was inactive.

(Values after PubChem BioAssay AID624069 (Southern Research Specialized Biocontainment Screening …, 2012).)
